Reference: PubChem BioAssay (NCATS)
Values joined by “and” are separate entries in the source; they are usually repeats but may differ in a detail not shown here. Equal entries are not always repeated. Results filed as inconclusive are left out. Where a call stands in place of a potency, no number is given. A number with no mark means an inactive call. Active and inactive are the calls of the source. Calls follow the shape of the dose curve; as a rule, active = well fitted cell-killing curve with a large enough effect; inconclusive = small, poorly fitted or top-dose-only effect, or effect the other way; inactive = no such curve, though single readings can be large or run the other way.

Experiments:
[1] = Viability qHTS for spleen associated tyrosine kinase inhibitor (SYKi) naive MV4-11 cells (AID 1963823); also: nearly all actives have a fitted effect of over 40% in size
Summary of the method: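 Compounds were dispensed acoustically onto plates, MV4-11 cells (SYKi-naive) added at 500 per well, and plates incubated 72 hr at 37 C. CellTiter-Glo was added and luminescence measured after 10 min.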

[2] = Viability qHTS for spleen associated tyrosine kinase inhibitor (SYKi) drug resistant MV4-11 cells (AID 1963824); also: nearly all actives have a fitted effect of over 35% in size
Summary of the method: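 SYK inhibitor-resistant MV4-11 AML cells, 500 per well, added to predispensed compounds and incubated 72 hr at 37 C, 5% CO2. Viability measured by CellTiter-Glo luminescence after 10 min at room temperature.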
Potency is read from the fitted curve at half-maximal effect.

For CCN1CCN(c2ccc(Nc3ccc(-c4ccc(C(N)=O)cc4)n4ncnc34)cc2)CC1, which Potency [1] is on record?
The Potency was 0.517 µM (active).

What about the Potency [2] of the same molecule?
Its Potency is 0.651 µM (active).

Which Potency [1] does the source give for C=C1CCC2C(C)(C(=O)O)CC(O)CC2(C)C1CC/C(C)=C/C(=O)O (stereo not given) here?
Its Potency is “inactive”.

And the Potency [2]?
Its Potency is “inactive”.

Which Potency [1] does the source give for CN1CCN(Cc2ccc(NC(=O)Cc3ccc(Oc4cc(NC(=O)C5CC5)ncn4)cc3)cc2C(F)(F)F)CC1 here?
The Potency was “inactive”.

What about the Potency [2] of the same molecule?
The Potency was “inactive”.

With C=C1C(=O)OC2CC(C)=C(C(C)CCCO[C@@H]3O[C@H](CO)[C@@H](O)[C@H](O)[C@H]3O)C(O)C12 (stereo not given in full) as the molecule, how does the Potency [1] read?
The Potency was “inactive”.

And the Potency [2]?
Its Potency is “inactive”.

For C=C1CC[C@@H]2[C@](C)(CO)[C@H](O)CC[C@@]2(C)[C@@H]1CC(O)C1=CCOC1=O (stereo not given in full), which Potency [1] is on record?
Its Potency is 9.04 µM (active).

And the Potency [2]?
The Potency was 4.53 µM (active).

With O=C(O[C@H]1[C@@H]2C=CO[C@@H](O[C@@H]3O[C@H](CO)[C@@H](O)[C@H](O)[C@H]3O)[C@@H]2[C@@]2(CO)O[C@@H]12)c1ccc(O)cc1 as the molecule, how does the Potency [1] read?
Its Potency is “inactive”.

What about the Potency [2] of the same molecule?
Its Potency is “inactive”.

What does the source list for CCC(=O)c1cc(-c2ccc(Cl)cc2)n(-c2ccc(S(N)(=O)=O)cc2)c1C?
Potency [1]: 20.6 µM (active); Potency [2]: 16.4 µM (active)

What does the source list for O=C(c1ccc2nccnc2c1)N1CCCCC1?
Potency [1]: inactive; Potency [2]: inactive

For Clc1ccc(Cn2c(CN3CCCC3)nc3ccccc32)cc1, which Potency [1] is on record?
Its Potency is 14.8 µM (active).

What about the Potency [2] of the same molecule?
Its Potency is 15 µM (active) and 14.8 µM (active).

Which results are given for Cc1nnc(-c2sc(NC(=O)[C@H](C(C)C)n3c(=O)[nH]c4ccccc4c3=O)nc2C)o1?
Potency [1]: inactive; Potency [2]: inactive

Which results are given for C#CCN(Cc1cc2c(=O)[nH]c(C)nc2cc1Br)c1ccc(C(=O)NCc2cccnc2)cc1?
Potency [1]: inactive; Potency [2]: inactive

For COc1cc2occc2c(O[C@@H]2O[C@H](CO)[C@@H](O)[C@H](O)[C@H]2O)c1CCC(=O)O, which Potency [1] is on record?
Its Potency is “inactive”.

And the Potency [2]?
Its Potency is “inactive”.

What does the source list for COC(=O)C1=CO[C@@H](O[C@@H]2O[C@H](CO)[C@@H](O)[C@H](O)[C@H]2O)[C@@H]2[C@@](C)(O)[C@@H](O)C[C@]12O?
Potency [1]: inactive; Potency [2]: inactive

For CCC1C(=O)N(C)c2cnc(Nc3ccc(C(=O)NC4CCC(N5CCN(CC6CC6)CC5)CC4)cc3OC)nc2N1C(C)C (stereo not given), which Potency [1] is on record?
Its Potency is 0.0259 µM (active).

What about the Potency [2] of the same molecule?
Its Potency is 0.0116 µM (active).

What does the source list for CC(O)(CC(=O)O)CC(=O)OCc1ccc(O[C@@H]2O[C@H](CO)[C@@H](O)[C@H](O)[C@H]2O)cc1 (stereo not given in full)?
Potency [1]: inactive; Potency [2]: inactive

With CN(CCO)C1CCN(c2ccc(Nc3ncc4c5ccnc(F)c5n(C5CCCC5)c4n3)nc2)CC1 as the molecule, how does the Potency [1] read?
Its Potency is 0.0355 µM (active).

And the Potency [2]?
The Potency was 0.0645 µM (active).

With CC(C)=CCCC1(C)Oc2cc3c(c4c2C2C(O4)C(C)(O)CCC21)CN(C(CCC(=O)O)C(=O)O)C3=O (stereo not given) as the molecule, how does the Potency [1] read?
The Potency was “inactive”.

What about the Potency [2] of the same molecule?
Its Potency is “inactive”.

Which Potency [1] does the source give for COc1cc([C@H]2OC[C@]3(OC(C)=O)[C@@H](c4ccc(O[C@@H]5O[C@H](CO)[C@@H](O)[C@H](O)[C@H]5O)c(OC)c4)OC[C@H]23)ccc1O here?
The Potency was “inactive”.

And the Potency [2]?
The Potency was “inactive”.

Which viability (% of control) [1] does the source give for CC1(C)CC[C@]2(C(=O)O[C@@H]3O[C@H](CO)[C@@H](O)[C@H](O)[C@H]3O)CC[C@]3(C)C(=CCC4[C@@]5(C)CC[C@H](O[C@H]6O[C@H](CO)[C@@H](O)[C@H](O[C@@H]7O[C@H](CO)[C@@H](O)[C@H](O)[C@H]7O)[C@H]6O)C(C)(C)C5CC[C@]43C)[C@@H]2C1 (stereo not given in full) here?
Its viability (% of control) is 84% [at 9.25 µM].

What about the viability, % of control [2] of the same molecule?
Its viability, % of control is 95.6% [at 9.25 µM].

For Cc1nc(N2CCN(C(=O)c3ccco3)CC2)c2c3c(sc2n1)CCCC3, which Potency [1] is on record?
Its Potency is 9.2 µM (active).

What about the Potency [2] of the same molecule?
Its Potency is 14.6 µM (active).

Which Potency [1] does the source give for O=C1c2ccccc2-c2nc3nnnn3nc21 (tested in a mixture with another compound) here?
The Potency was 0.092 µM (active).

What about the Potency [2] of the same molecule?
Its Potency is 0.103 µM (active).

Which results are given for C/C(=C\CC[C@@H](C)[C@H]1CC(O)[C@@]2(C)C3CC[C@H]4C(C)(C)[C@@H](OC5OCC(O)C(O)C5OC5OC(CO)C(O)C(O)C5O)CC[C@@]45C[C@@]35CC(O)[C@]12C)C(=O)O (stereo not given in full)?
Potency [1]: inactive; Potency [2]: inactive

With COC1CC(=O)C23C(=O)NC(Cc4c[nH]c5ccccc45)C2C(C)C2(C)OC2C3/C=C/CC(C)CC1O (stereo not given) as the molecule, how does the Potency [1] read?
Its Potency is 3.99 µM (active).

And the Potency [2]?
The Potency was 4.47 µM (active).

With C[C@]1(OC(=O)/C=C\c2ccc(O)cc2)C[C@@H](O)[C@]2(O)C=CO[C@@H](O[C@@H]3O[C@H](CO)[C@@H](O)[C@H](O)[C@H]3O)C12 (stereo not given in full) as the molecule, how does the Potency [1] read?
The Potency was “inactive”.

And the Potency [2]?
The Potency was “inactive”.

With O=C(Nc1ccccc1)c1ccc(Nc2nnc(-c3ccc(O)cc3)c3ccccc23)cc1 as the molecule, how does the Potency [1] read?
The Potency was 16.4 µM (active).

What about the Potency [2] of the same molecule?
Its Potency is 23.1 µM (active).
